# HCMV antiviral – human cytomegalovirus inhibition; AID 1259415; 4.5% of 410,000 active; HFF cells, HCMV-luciferase reporter, 72 h; active compounds read low; activity change, negative = inhibition, % at 57.5 µM; in the data active = activity change below about -60%; inconclusive = no clear call, values can overlap the other calls; inactive = above about -39%
#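 After 16 h attachment at 37C, HFF cells received test compound and HCMV-luciferase (1 PFU/cell); reporter luminescence read 72 h later, data normalized against buffer-only and known inhibitor Salinomycin.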
# VACV Venus inh – inhibitors of vaccinia virus (Venus reporter); Vaccinia virus Venus reporter expression, fluorescence; Potency, µM (top dose mostly 36.5 µM), hits mostly inhibitors; 0.46% of 330,000 active; calls by dose curve; tested in A549 cells; also: nearly all actives have a fitted effect of over 30% in size
# LASV entry inh – Lassa virus entry inhibition; Lassa virus pseudotype entry inhibition, cell reporter; Potency, µM (series often up to 37.9 µM), usual class: inhibitors; 1.2% of 300,000 active; calls by dose curve; tested in HEK293 cells; also: nearly all actives have a fitted effect of over 50% in size
# MARV entry inh – blocks Marburg virus binding to or entry into cells. Potency, µM (series often up to 37.8 µM), hits mostly inhibitors. Marburg virus pseudotyped entry inhibition, cell reporter. 1.8% of 300,000 active; calls by dose curve; tested in HEK293 cells
# FMDV inh – foot and mouth disease virus antiviral activity. FMDV antiviral cell-based qHTS. Potency, µM (series often up to 57.9 µM), most hits filed as inhibitors. 1.2% of 410,000 active; calls by dose curve; tested in HEK293T cells; also: read-out not given here; nearly all actives have a fitted effect of over 45% in size
# VACV mCherry inh – vaccinia inhibition (mCherry reporter); Vaccinia virus mCherry reporter infection, fluorescence; Potency, µM (titrated, usually from 36.5 µM), most hits filed as inhibitors; 0.63% of 310,000 active; AID 720579; calls by dose curve; tested in A549 cells; also: nearly all actives have a fitted effect of over 35% in size
# Numbers stand for hits; - = inactive; ? = inconclusive; . = no result shown. The list is not random: actives were taken first. Their share in the collection is about 6.5%.
SMILES,HCMV antiviral,VACV Venus inh,LASV entry inh,MARV entry inh,FMDV inh,VACV mCherry inh
COc1ccc(C[C@H]2CN3C(=NC[C@H]3Cc3ccccc3)N2CCNC(=O)c2ccc(C)c(Br)c2)cc1,.,14µM,.,.,?,?
O=C(NCc1ccc(F)cc1)c1ccccc1OCc1ccccc1,-63,-,?,?,?,-
CCc1c(CN2CCN(c3ccccc3F)CC2)csc1C,-,-,-,.,-,-
O=C(Nc1ccc(N2CCN(C(=O)c3ccccc3)CC2)cc1)c1cc2ccccc2o1,-66,?,14µM,?,14µM,.
COc1ccc2c(c1)c(C(=O)N1CCN(C)CC1)c(C)n2-c1ccccc1,-,-,-,-,-,-
O=C(Nc1ccc(Cl)cc1)c1ccc(OCC2CCCO2)cc1 (configuration not stated),-,-,?,?,-,-
COc1ccc(N2CCN(C(=O)Cc3ccc(C)cc3)CC2)cc1,-,-,-,-,-,-
COc1ccccc1/C=C/CN1CCCC(CO)(Cc2cccc(Cl)c2)C1 (configuration not stated),-,-,14.1µM,12.6µM,?,-
CC(C)NCC(O)(c1ccc(Cl)cc1)c1ccc(Cl)cc1,?,-,-,?,-,-
Fc1cnc(N2CCN(c3ccccc3)CC2)nc1N1CCN(c2ccccc2)CC1,?,-,?,?,20µM,-
CCC(OC(=O)CN1C(=O)C(=O)c2ccccc21)C(=O)Nc1ccccc1OC (configuration not stated),-62.6,-,-,-,-,-
CN(c1ccc(C(=O)Nc2ccc(S(=O)(=O)N3CCCC3)cc2)cc1)S(C)(=O)=O,-98.5,-,?,?,?,-
COc1ccc2nc(SCC(=O)N3CC(=O)Nc4ccccc43)c(C#N)cc2c1,-100,?,?,?,-,?
CC1Sc2ccc(S(=O)(=O)N3CCC(C(=O)NCCc4ccccc4)CC3)cc2NC1=O (configuration not stated),-,-,?,?,-,-
Cc1ccc(NC(=O)C2CCN(c3cnccn3)CC2)cc1,-,.,.,.,-,.
Clc1ccc(OCc2nnc(SCc3nc4ccccc4[nH]3)n2Cc2ccco2)cc1,-80,.,?,?,?,.
CCCCCn1c(=O)[nH]c2cc(C(=O)NC3CCN(Cc4ccccc4)CC3)ccc2c1=O,-,-,-,-,?,-
CC(C)(C)c1csc(NNC(=O)c2ccc(Cl)cc2)n1,-,?,?,?,-,7.1µM
CN(C)[C@H]1CC[C@@]23CCCN2C(=O)CCC[C@H]3[C@H]1Cc1ccccc1,-,.,.,.,.,.
CN(CCc1ccccc1)C(=O)c1ccc(NC(=O)Cc2ccc(NC(=O)C3CCN(C(=O)C4CC4)CC3)cc2)cc1,?,-,.,.,-,-
Cc1cnc(NC(=O)CN2CCN(c3ccccn3)CC2)s1,-97,?,-,-,-,?
CC1CCCN(CCCCOc2cccc(Br)c2)C1 (configuration not stated),-,-,3.26µM,2.91µM,-,-
O=C(CCc1ccncc1)NC1CCCc2c1cnn2-c1ccc(F)cc1F (configuration not stated),-73,-,-,?,?,-
N#C/C(=C\c1ccc(OCc2ccc(Cl)cc2Cl)cc1)c1nc2ccccc2[nH]1,-,-,-,.,-,-
O=C(Nc1ccc(Cc2ccncc2)cc1)c1ccc(Cl)c([N+](=O)[O-])c1,-,-,-,-,28.2µM,.
SMILES,HCMV antiviral,VACV Venus inh,LASV entry inh,MARV entry inh,FMDV inh,VACV mCherry inh
O=C(c1ccc(Cn2c(=O)[nH]c3ccccc3c2=O)cc1)N1CCN(c2ccccn2)CC1,-,-,-,-,-,-
CC(=O)N1CCN(c2ccc(NCc3ccccc3)cc2)CC1,-,.,-,-,-,.
CC1=CC(C)(C)Nc2ccc(OC(=O)CN3C(=O)c4ccccc4C3=O)cc21,-100,-,?,?,?,-
CC(SC1=NS(=O)(=O)c2ccccc21)C(=O)O (configuration not stated),.,-,.,.,.,-
c1ccc2c(c1)-c1nc3ccccc3cc1C2N1CCCCC1 (configuration not stated),-102,-,.,.,-,-
CC/C(=N\Nc1ccc([N+](=O)[O-])cc1)c1ccccc1,.,.,?,-,-,.
N#CC(c1cccc(C(F)(F)F)c1)(c1ncc(C(F)(F)F)cc1Cl)N1CCOCC1 (configuration not stated),-64,.,?,-,-,.
CCOc1ccc(C(C)=O)cc1CN1C(=O)C(=O)N(CC)C1=O,?,-,-,?,14µM,-
Cc1nc2ccn(Cc3cccnc3)c(=O)c2cc1C(=O)NCc1ccc(Cl)cc1,-,-,?,.,-,-
